From PubChem BioAssay
Several values for one entry are separate records, joined by “and”; a condition that tells them apart may be missing. Equal values may be shown once. Records with an inconclusive call do not appear. More than one record can exist for a structure, and the calls need not agree. Activity calls are given as the source filed them.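 How the source made its calls, unless noted: active means normalized viability below 100% at a tested concentration; inactive means the rest.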

Tests used:
[1] = growth inhibition of DIPG glioma cells, dose response, cell-based, SU-DIPG-XVII, MIPE5.0, CellTiter-Glo, qHTS (AID 1347060; cut-off not given, nearly all actives have AC50 up to about 26 µM;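 further: cells exposed to compound for 48 hours before viability readout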); settings: SU-DIPG-XVII viability, CellTiter-Glo ATP luminescence
[2] = growth inhibition of DIPG glioma cells, dose response, cell-based, SU-DIPG-XIII, MIPE4.0, CellTiter-Glo, qHTS (AID 1347061; cut-off not given, nearly all actives have AC50 up to about 37 µM;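 further: cells exposed to compound for 48 hours before readout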); settings: SU-DIPG-XIII viability, CellTiter-Glo ATP luminescence
[3] = growth inhibition of DIPG glioma cells, dose response, cell-based, JHH-DIPG-1, MIPE4.0, CellTiter-Glo, qHTS (AID 1347062; cut-off not given, nearly all actives have AC50 up to about 27 µM;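 further: cells exposed to compound for two days before readout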); settings: JHH-DIPG-1 viability, CellTiter-Glo ATP luminescence
[4] = growth inhibition of DIPG glioma cells, dose response, cell-based, SU-DIPG-IV, MIPE4.0, CellTiter-Glo, qHTS (AID 1347063; cut-off not given, nearly all actives have AC50 up to about 30 µM;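 further: compound exposure lasted 48 hours before the viability readout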); settings: SU-DIPG-IV viability, CellTiter-Glo ATP luminescence
[5] = growth inhibition of DIPG glioma cells, dose response, cell-based, SU-DIPG-XIII, MIPE5.0, CellTiter-Glo, qHTS (AID 1347064; cut-off not given, nearly all actives have AC50 up to about 23 µM;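 further: cells exposed to compound for 48 hours before the viability read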); settings: SU-DIPG-XIII viability, CellTiter-Glo ATP luminescence
[6] = viability loss in pontine glioma line – cell-based, SU-DIPG-XXV, MIPE5.0, CellTiter-Glo, qHTS, dose response (AID 1347065; cut-off not given, nearly all actives have AC50 up to about 26 µM;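 further: cells exposed to compound for 48 hours before ATP readout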); settings: CellTiter-Glo ATP luminescence
[7] = SU-DIPG-VI glioma cell viability, MIPE4.0 library, CellTiter-Glo luminescence, qHTS (AID 1347066; cut-off not given, nearly all actives have AC50 up to about 30 µM;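 further: cells exposed to compound for 48 hours before readout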); settings: CellTiter-Glo ATP luminescence
[8] = JHH-DIPG-1 glioma cell viability, MIPE5.0 library, CellTiter-Glo luminescence, qHTS (AID 1347067; cut-off not given, nearly all actives have AC50 up to about 26 µM;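 further: cells exposed to compound for 48 hours before readout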); settings: JHH-DIPG-1 glioma viability, CellTiter-Glo ATP luminescence
[9] = sensitizers of A549 cells to miR-34 induction, primary screen, imaging, A549 dox-inducible miR-34, nuclei and caspase counts (AID 1347080;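 active means compounds whose cell count with miR-34 switched on is under 0.7 times the count with it off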); settings: A549 miR-34 inducible, Hoechst nuclei count, 48 h
[10] = modifiers of HSF1 nuclear foci, imaging, Selleck Cancer Library (AID 1347162; in the data active means plate-normalised HSF1 focus index below about 0.46); settings: human cells, at 10 µM; SSMD: measured here: HSF1 foci SSMD mean; cell count: measured here: cell number; plate-normalised HSF1 focus index: stronger effect = lower value
[11] = survival rescue of mitochondrial mutant cells in low glucose, primary screen, MELAS cybrids, Rieske KO mouse fibroblasts, CellTiter-Glo (AID 1508586;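 active means mean z-score across replicates of 1.96 or higher in either the MELAS or the Rieske mutant cell line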;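 further: z relative to plate mean and SD of compound and empty wells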)
[12] = ovarian cancer cell viability with rucaparib, profiling panel, oncology-focused library, rucaparib conditional (AID 1508598); settings: patient-derived ovarian cancer cells, CellTiter-Glo viability, 144 h, stronger effect = lower value
[13] = LFS_MB_P medulloblastoma growth inhibition, cell-based, chromothripsis tumors, cisplatin or BGB combos (AID 1671449; in the data active means inhibition above about 80%;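 further: cells exposed for 96 hours; 0% = vehicle DMSO and 100% = killing by high DMSO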); settings: LFS_MB_P medulloblastoma cells
[14] = HDN33 neuroblastoma growth inhibition, cell-based, chromothripsis tumors, cisplatin or BGB combos (AID 1671450; in the data active means inhibition above about 80%;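 further: cells exposed to compound for four days; 0% = vehicle DMSO and 100% = cell killing by high DMSO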); settings: HDN33 neuroblastoma cells, stronger effect = higher value
[15] = ICB984 medulloblastoma cell growth inhibition, synergistic combos for chromothripsis tumors, cisplatin or BGB combos (AID 1671451; call rule not given here;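 further: cells exposed for 96 hours before readout; 0% = vehicle DMSO and 100% = killing by high DMSO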); settings: ICB984 medulloblastoma cells, drug combinations, stronger effect = higher value
[16] = HTB85 osteosarcoma cell growth inhibition, synergistic combos for chromothripsis tumors, BGB or cisplatin IC20 combos (AID 1671453; in the data active means inhibition above about 80%;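 further: cells exposed for 96 hours before readout; 0% = vehicle DMSO and 100% = high DMSO killing control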); settings: HTB85 osteosarcoma cells, drug combinations, stronger effect = higher value
[17] = MDA-MB-436 breast carcinoma cell growth inhibition, synergistic combos for chromothripsis tumors, BGB or cisplatin combos (AID 1671458; call rule not given here;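 further: cells exposed for 96 hours; 0% = vehicle DMSO and 100% = killing by high DMSO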); settings: MDA-MB-436 breast carcinoma growth inhibition, drug combinations, stronger effect = higher value
[18] = growth inhibition of BT084 medulloblastoma cells, cell-based, ICGC_MB145, cisplatin and BGB IC40 combos (AID 1671461; in the data active means inhibition above about 80%;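 further: cells exposed to drugs for 96 hours; 0% = vehicle DMSO and 100% = high DMSO full killing control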); settings: drug combinations, stronger effect = higher value
[19] = growth inhibition of RCMB18 medulloblastoma cells, cell-based, cisplatin and BGB IC40 combos (AID 1671462; in the data active means inhibition above about 80%;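 further: cells exposed to compound for four days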); settings: stronger effect = higher value

C#Cc1cccc(Nc2ncnc3cc(OC)c(OCCCCCCC(=O)NO)cc23)c1
AC50 [1]: 742 nM (active) | AC50 [2]: 398 nM (active) | AC50 [3]: 148 nM (active) | AC50 [4]: 418 nM (active) | AC50 [5]: 661 nM (active) | AC50 [6]: 417 nM (active) | AC50 [7]: 74.3 nM (active) | AC50 [8]: 833 nM (active) | fold change ([9]; stronger effect = lower value, cell number ratio, induced over uninduced): 0.901 (inactive) | fold change ([9]; measured here: relative caspase fold change +Dox/-Dox): 0.807 | cell count ([9]; measured here: total cells with miR-34 induction, stronger effect = lower value): 1090 | cell count ([9]; measured here: total cells without miR-34 induction): 1210 | SSMD [10]: -4.22 | cell count [10]: 7310 | plate-normalised HSF1 focus index [10]: 0.849 (inactive) | z-score ([11]; MELAS cybrid survival, CellTiter-Glo 48 h, stronger effect = higher value): 1.07 (inactive) | z-score ([11]; Rieske KO mouse fibroblast survival, CellTiter-Glo 72 h): 1.33 | viability ([12]; at 0.000305 µM, OCI-C5x cells, with rucaparib 10 µM, 100% = cells with rucaparib alone): 114% (inactive) | viability ([12]; at 0.000305 µM, OCI-C5x cells, without rucaparib): 114% (inactive) | viability ([12]; at 0.000305 µM, OCI-P5x cells, with rucaparib 20 µM, 100% = cells with rucaparib alone): 108% (inactive) | viability ([12]; at 0.000305 µM, OCI-P5x cells, without rucaparib): 96.4% (active) | viability ([12]; at 0.00122 µM, OCI-C5x cells, with rucaparib 10 µM, 100% = cells with rucaparib alone): 111% (inactive) | viability ([12]; at 0.00122 µM, OCI-C5x cells, without rucaparib): 113% (inactive) | viability ([12]; at 0.00122 µM, OCI-P5x cells, with rucaparib 20 µM, 100% = cells with rucaparib alone): 104% (inactive) | viability ([12]; at 0.00122 µM, OCI-P5x cells, without rucaparib): 98.8% (active) | viability ([12]; at 0.00488 µM, OCI-C5x cells, with rucaparib 10 µM, 100% = cells with rucaparib alone): 118% (inactive) | viability ([12]; at 0.00488 µM, OCI-C5x cells, without rucaparib): 106% (inactive) | viability ([12]; at 0.00488 µM, OCI-P5x cells, with rucaparib 20 µM, 100% = cells with rucaparib alone): 113% (inactive) | viability ([12]; at 0.00488 µM, OCI-P5x cells, without rucaparib): 111% (inactive) | viability ([12]; at 0.0195 µM, OCI-C5x cells, with rucaparib 10 µM, 100% = cells with rucaparib alone): 112% (inactive) | viability ([12]; at 0.0195 µM, OCI-C5x cells, without rucaparib): 112% (inactive) | viability ([12]; at 0.0195 µM, OCI-P5x cells, with rucaparib 20 µM, 100% = cells with rucaparib alone): 110% (inactive) | viability ([12]; at 0.0195 µM, OCI-P5x cells, without rucaparib): 109% (inactive) | viability ([12]; at 0.0781 µM, OCI-C5x cells, with rucaparib 10 µM, 100% = cells with rucaparib alone): 113% (inactive) | viability ([12]; at 0.0781 µM, OCI-C5x cells, without rucaparib): 113% (inactive) | viability ([12]; at 0.0781 µM, OCI-P5x cells, with rucaparib 20 µM, 100% = cells with rucaparib alone): 107% (inactive) | viability ([12]; at 0.0781 µM, OCI-P5x cells, without rucaparib): 108% (inactive) | viability ([12]; at 0.313 µM, OCI-C5x cells, with rucaparib 10 µM, 100% = cells with rucaparib alone): 87.3% (active) | viability ([12]; at 0.313 µM, OCI-C5x cells, without rucaparib): 85.9% (active) | viability ([12]; at 0.313 µM, OCI-P5x cells, with rucaparib 20 µM, 100% = cells with rucaparib alone): 91.1% (active) | viability ([12]; at 0.313 µM, OCI-P5x cells, without rucaparib): 98.9% (active) | viability ([12]; at 1.25 µM, OCI-C5x cells, with rucaparib 10 µM, 100% = cells with rucaparib alone): 10.5% (active) | viability ([12]; at 1.25 µM, OCI-C5x cells, without rucaparib): 39.1% (active) | viability ([12]; at 1.25 µM, OCI-P5x cells, with rucaparib 20 µM, 100% = cells with rucaparib alone): 3.13% (active) | viability ([12]; at 1.25 µM, OCI-P5x cells, without rucaparib): 21.8% (active) | viability ([12]; at 5 µM, OCI-C5x cells, with rucaparib 10 µM, 100% = cells with rucaparib alone): 5.56% (active) | viability ([12]; at 5 µM, OCI-C5x cells, without rucaparib): 5.78% (active) | viability ([12]; at 5 µM, OCI-P5x cells, with rucaparib 20 µM, 100% = cells with rucaparib alone): 1.22% (active) | viability ([12]; at 5 µM, OCI-P5x cells, without rucaparib): 1.21% (active) | inhibition ([13]; at 0.5 µM, stronger effect = higher value): 17.8% (inactive) and 78.4% (inactive) | inhibition ([13]; measured here: combination with BGB IC20, at 0.005 µM): -22.9% and -21.6% | inhibition ([13]; measured here: combination with BGB IC40, at 0.005 µM): -38.4% and -30.8% | inhibition ([13]; measured here: combination with BGB IC40, at 0.05 µM): -32.8% and -22.5% | inhibition ([13]; measured here: combination with cisplatin, at 0.5 µM, stronger effect = higher value): 83.8% and 104% | inhibition ([13]; measured here: combination with cisplatin, at 5 µM, stronger effect = higher value): 112% and 113% | inhibition ([14]; BGB combo, at 5 µM): 99.5% and 95.1% | inhibition ([14]; at 0.5 µM): -1.62% (inactive) and 3.24% (inactive) | inhibition ([14]; cisplatin combo, at 5 µM): 99.9% and 94.2% | inhibition ([14]; measured here: with BGB IC20 combination, at 0.5 µM): -9.96% and -0.599% | inhibition ([14]; measured here: with cisplatin IC20 combination, at 0.5 µM): 6.06% and 12.1% | inhibition ([14]; single agent, at 5 µM): 99.8% and 96.9% | inhibition ([15]; BGB IC20 combo, at 0.005 µM): 68.4% and 23% | inhibition ([15]; BGB IC40 combo, at 0.005 µM): 78.3% and 29.4% | inhibition ([15]; BGB IC40 combo, at 0.05 µM): 98% and 101% | inhibition ([15]; at 0.5 µM): -18.6% (inactive) and -24.1% (inactive) | inhibition ([15]; cisplatin combo, at 0.05 µM): 97.9% and 101% | inhibition ([15]; cisplatin combo, at 0.5 µM): -22% and -24.1% | inhibition ([15]; cisplatin combo, at 5 µM): -70.9% and -33.8% | inhibition ([15]; measured here: 5 uM single agent, at 5 µM): -13.9% and -10.2% | inhibition ([16]; at 0.5 µM): 11.7% (inactive) and 4.4% (inactive) | inhibition ([16]; measured here: with BGB IC20, at 0.5 µM): -2.94% and -22.5% | inhibition ([16]; measured here: with BGB IC20, at 5 µM): 99.7% and 73% | inhibition ([16]; measured here: with cisplatin IC20, at 0.5 µM): 26% and 9.91% | inhibition ([16]; measured here: with cisplatin IC20, at 5 µM): 67.6% and 94.8% | inhibition ([16]; single agent, at 5 µM): 99.9% and 74.9% | inhibition ([17]; at 0.5 µM): -4.99% (inactive) and -13.2% (inactive) | inhibition ([17]; measured here: BGB combination, at 0.5 µM): -10.9% and -11.9% | inhibition ([17]; measured here: BGB combination, at 5 µM): 61.3% and 55.7% | inhibition ([17]; measured here: cisplatin combination, at 0.5 µM): -18.9% and -27.4% | inhibition ([17]; measured here: cisplatin combination, at 5 µM): 74.5% and 60.7% | inhibition ([18]; at 0.5 µM): 82% (active) and 58.2% (inactive) | inhibition ([18]; cisplatin combination, at 0.5 µM): 99.1% and 87.2% | inhibition ([18]; cisplatin combination, at 5 µM): 103% and 101% | inhibition ([18]; measured here: BGB IC40 combination 0.05 uM, at 0.05 µM): -29.2% and 20% | inhibition ([18]; single agent, at 5 µM): 106% and 108% | inhibition ([19]; at 0.5 µM): 69.7% (inactive) and 45.9% (inactive) | inhibition ([19]; cisplatin combo, at 5 µM): 96.3% | inhibition ([19]; measured here: BGB IC40 combination, at 0.05 µM): -10.5% and -3.2% | inhibition ([19]; measured here: combination with cisplatin, at 0.5 µM): 82.3% and 57.4% | inhibition ([19]; single agent, at 5 µM): 89.6% and 92.4%
